Compounds without any hit were thinned out: in the full panel of roughly 83,000, 20% have a hit.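 A percent growth of 40 corresponds to 60% growth inhibition; 0 means no net growth; -100 means all cells died. Active threshold: below 10.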 Values without a mark were called inactive. Calls of active or inactive are those of the source.
Test system: MDA-MB-468 breast
Assay: NCI-60 one-dose screen, 48 h (100 = growth as untreated, 0 = no growth, -100 = all killed)
Conditions: 10 µM unless noted

Compound | growth
C=C(CNCCc1ccc(O)cc1)[C@@H]1CC[C@]2(COC3CCCCO3)CC[C@]3(C)[C@H](CC[C@@H]4[C@@]5(C)CCC(N)C(C)(C)[C@@H]5CC[C@]43C)[C@@H]12 (stereo not given in full) | -85.6% (active)
CCOC(=O)c1ccc2c(c1)c1c(C)c3cnccc3c(C)c1n2C | -81.8% (active)
CSc1ncc(C)c(Nc2ccc(Cl)cc2)n1 | 129%
Cc1ccc(S(=O)(=O)Nc2c(Br)cc(Br)cc2C(N)=O)cc1 | 102%
CCOC(=O)C(=O)CC(=O)N1C(=S)NC(=O)C1CC(C)C (stereo not given) | 85.1%
CCc1nn2c(C)cc(C)nc2c1Cc1ccc(/C=C/CN2CCN(CCOCCOCCN3CCN(C/C=C/c4ccc(Cc5c(CC)nn6c(C)cc(C)nc56)cc4)CC3)CC2)cc1 | -6.16% (active)
CN(CCCNC(=O)CCOCCOCCOCCNC(=O)Cc1ccc2ccc3cccc4ccc1c2c34)CCCNc1cc(-c2ccc3ccccc3c2)nc2ccccc12 | -92.2% (active)
OC1(c2ccccc2)c2ccccc2N(c2ccccc2)c2ccc(Cl)cc21 (stereo not given) | -75.3% (active)
Cc1ccc(S(=O)(=O)N(C)CCCCCC(=O)O)cc1 | 108%
COc1ccc(-c2nc(SCC(=O)Nc3nc(-c4ccccc4)cs3)[nH]c(=O)c2C#N)cc1 | 84.2%
CC(=O)OC1CCC2(C)C(CCC3C4CC=C(C(C)=O)C4(C)OC(=O)CC32)C1 (stereo not given) | -72.4% (active)
COc1ccc2nc3c(n2c1)C(=O)C(=O)c1ccccc1-3 | -10.8% (active)
Cc1nc(N)sc1Sc1nc2ccc(Cl)cc2c(=O)n1-c1ccc(Oc2ccccc2)cc1 | 76.6%
COc1ccc(NS(=O)(=O)c2ccc(-c3cnc(C4CC4)o3)cc2)cc1Cl | 9.75% (active)
C#CCOc1ccc(/C=N/Nc2nc(-c3cc4cc(Br)cc(Br)c4oc3=O)cs2)cc1 | 106%
O=C(NC(=S)Nc1ccccn1)c1ccccc1 | 45.1%
Clc1cccc(Cl)c1Cn1c(-c2cncs2)nc2ccccc21 | 52.6%
CCCC(=O)N1CCCCC1CC (stereo not given) | 102%
C=CCn1c(SCC(=O)Nc2ccc(/C(C)=N\O)cc2)nnc1-c1cc(-c2ccc(Cl)cc2)nc2ccccc12 | 42.7%
O=C1Nc2ccccc2/C1=C/c1ccc[nH]1 | -26% (active)

Compound | growth
N=C(N)c1ccc(-c2ccc(-c3cc(F)cc(F)c3)o2)nc1 | 85.3%
CCC1=C(c2ccc(OC)cc2)C(C)Oc2cc(OC(C)=O)ccc21 (stereo not given) | -14.1% (active)
COc1cc(NC(=O)c2sc3nc4c(cc3c2N)C(O)CCC4)cc(OC)c1 (stereo not given) | 54%
CCN(CCC#N)c1ccccc1 | 118%
CC(C)c1ccc(Nc2n[nH]c(=S)s2)cc1 | 107%
CCN(CC)CCCCCCCNc1cc(OC)cc2c(C)ccnc12 | 40.5%
CCN(CC)C(=O)C1(C)CCCC2(C)c3cc(OC(C)=O)ccc3CCC12 (stereo not given) | 56.9%
COc1ccc2cc(C(=O)N3CCC([C@@H](C)C(=O)NCc4ccc5c(c4)OCO5)CC3)[nH]c2c1 | 41.1% [50 µM]
Cn1c(=O)c2nc(SCc3ccccc3)n(C)c2n(C)c1=O | 103%
Cc1cc(Cl)ccc1NC(=O)/C(Cl)=C1/Sc2ccccc2NC1=O | 95.1%
CNc1nc(NC)c2cn[nH]c2n1 | 94.8%
O=C(CSc1nc2ccccc2[nH]1)NCc1ccccc1 | 101%
CC(/C=N/NC(=O)c1cc(-c2ccco2)[nH]n1)=C\c1ccccc1 | 117%
C#Cc1nc(Nc2cc(C)[nH]n2)c2ccccc2n1 | -23.2% (active)
C=C(C)[C@@H]1CC[C@]2(C(=O)N3CCN(C)CC3)CC[C@]3(C)[C@H](CC[C@@H]4[C@@]5(C)CC[C@H](OC(=O)c6ccccc6C(=O)O)C(C)(C)[C@@H]5CC[C@]43C)[C@@H]12 | 107%
ClCC1(Cn2cnc3c(Cl)nc(Cl)nc32)COC1 | 19.4%
O=C(NCCNCCO)c1cc([N+](=O)[O-])cc([N+](=O)[O-])c1O | 103%
O=C(Nc1cccc2cccnc12)c1cc(C(=O)c2ccc(Cl)cc2)n2ccc(-c3ccncc3)cc12 | 108%
CCN(C(=O)Nc1ccccc1Cl)c1ccccc1 | 97.4%
CN(C)c1ccc(N2Cc3ccccc3OC3=C2C(=O)c2c(O)ccc(O)c2C3=O)cn1 | -59.4% (active)
